From PubChem BioAssay (NCATS) come the findings set out here.

Test [1] concerns the target Aldehyde dehydrogenase, mitochondrial (Homo sapiens) (UniProt P05091). Kind of test: qHTS for Inhibitors of the Aldehyde Dehydrogenase Family (ALDH2) Primary screen (AID 2061308). Also: nearly all actives have a fitted effect of over 55% in size. For orientation: Quantitative high-throughput screening tests each substance at several concentrations.
For test [2], the target named is Retinaldehyde dehydrogenase 3 (Homo sapiens) (UniProt P47895). As to the kind of experiment: qHTS for Inhibitors of the Aldehyde Dehydrogenase Family (ALDH1A3) Primary screen (AID 2061315).

Records with an inconclusive call do not appear. A call without a number means that no potency is given here. Calls of active or inactive are those of the source. Calls follow the shape of the dose curve; as a rule, active = well fitted curve in the direction sought with a large enough effect; inconclusive = small, poorly fitted or top-dose-only effect, or another doubt; inactive = no such curve, though single readings can be large; an effect the other way counts as inactive or inconclusive.

Consider `O=S(=O)(NCCCCNS(=O)(=O)c1c(F)cccc1F)c1ccc2c(c1)OCCO2`, for which the Potency entry in test [1] and in test [2] was “inactive” throughout.
Turning to `Cc1cc(C)cc(N2CCN(C(=S)Nc3cc(C)cc(C)n3)CC2)c1`, the Potency result in test [1] and in test [2] was “inactive” throughout.
As for `COc1cccc(CNc2ncnc3ccc(-c4c(C)noc4C)cc23)c1`, the Potency result in test [1] and in test [2] was “inactive” in each case.
As to `O=[S+]([O-])(c1ccc2c(c1)OCCO2)N1CCN([S+](=O)([O-])c2c(F)cc(Br)cc2F)CC1`, the Potency entry in test [1] and in test [2] was “inactive” each time.
Regarding `CCOC(=O)c1cccc(NS(=O)(=O)c2ccc(NC(=O)Cc3ccc(Cl)c(Cl)c3)cc2)c1`, the Potency result in test [1] and in test [2] was “inactive” throughout.
Consider `O=C(Nc1ccc2ccccc2c1)Nc1cccc(-c2ccncc2)n1`, for which the Potency result in test [1] and in test [2] was “inactive” throughout.
As to `Cc1ccc(OCCn2c(CCNC(=O)c3cccc(NC(=O)OC(C)(C)C)c3)nc3ccccc32)cc1`, the Potency result in test [1] and in test [2] was “inactive” throughout.
For `Cc1ccc(-c2cc(C(=O)Nc3ccc(-n4cncn4)cc3)c3ccccc3n2)cc1C`, the Potency result in test [1] and in test [2] was “inactive” throughout.
Take `O=[S+]([O-])(/C=C/c1nc(Nc2cc(F)cc(F)c2)c2ncn(CC(F)F)c2n1)c1ccccc1`: the Potency entry in test [1] and in test [2] was “inactive” in each case.
Take `Fc1ccc(-c2nc(-c3c(F)cccc3F)[nH]c2-c2ccncc2)cc1`: the Potency result in test [1] and in test [2] was “inactive” each time.
Consider `COC(=O)c1cccc(-c2noc(-c3ccccc3F)n2)c1`, for which the Potency result in test [1] and in test [2] was “inactive” each time.
As to `Cc1ccc(-c2ccc(=O)n(C(C)C)n2)cc1`, the Potency entry in test [1] and in test [2] was “inactive” throughout.
`O=C1CCc2cc(S(=O)(=O)Nc3cccc4ccccc34)ccc2N1`: the Potency result in test [1] and in test [2] was “inactive” in each case.
As to `CCOc1ccc(CCNC(=O)C2CCCCC2)cc1OCC`, the Potency entry in test [1] and in test [2] was “inactive” each time.
As for `Cc1ccc(S(=O)(=O)Nc2cc(C(=O)Nc3nc(-c4ccccc4)cs3)ccn2)cc1`, the Potency entry in test [1] and in test [2] was “inactive” throughout.
For the molecule `COc1cc2c(NC3CCN(C(C)C)CC3)nc(N3CCC(F)(F)CC3)nc2cc1OCCCN1CCCC1`, the Potency result in test [1] and in test [2] was “inactive” in each case.
Consider `COc1cc(OC)cc(C2=Nn3c(nnc3-c3ccccc3O)SC2)c1`, for which the Potency entry in test [1] and in test [2] was “inactive” each time.
On to `O=[S+]1([O-])N=C(Oc2cccnc2)c2ccccc21`, for which the Potency result in test [1] and in test [2] was “inactive” in each case.
Take `Cc1cccc(-n2cnc3cc(C(=O)N4CCCCC4)ccc32)c1`: the Potency entry in test [1] and in test [2] was “inactive” in each case.
As to `c1nc(NCc2ccoc2)c2cc(-c3ccc4c(c3)OCO4)ccc2n1`, the Potency entry in test [1] and in test [2] was “inactive” throughout.
In the case of `O=C1c2ccccc2C(=O)N1c1ccncc1`, the Potency entry in test [1] and in test [2] was “inactive” each time.
Regarding `CCCn1c(C)nc2c(NC3CCN(Cc4ccccc4)CC3)nc(C)nc21`, the Potency entry in test [1] and in test [2] was “inactive” throughout.
As for `CN(C)c1oc(-c2cccc3ccccc23)nc1C#N`, the Potency entry in test [1] and in test [2] was “inactive” each time.
As for `S=C(Nc1ccc(Cl)c(Cl)c1)Nc1nnc(-c2ccncc2)s1`, the Potency result in test [1] and in test [2] was “inactive” each time.
For the molecule `FC(F)(F)c1ccccc1-c1nc(NCc2ccc(-c3cccnc3)cc2)c2[nH]cnc2n1`, the Potency result in test [1] and in test [2] was “inactive” in each case.
`Cc1cccc(-n2cnc3cc(C(=O)NC4CCCCC4)ccc32)c1`: the Potency result in test [1] and in test [2] was “inactive” in each case.
As to `c1nc(NCC2CCCO2)c2ccc(-c3ccc4c(c3)OCO4)cc2n1` (configuration not stated), the Potency entry in test [1] and in test [2] was “inactive” each time.
For the molecule `Cc1cc(N[S+](=O)([O-])c2ccc(NC(=O)Cc3ccc(C(F)(F)F)c(F)c3)cc2)no1`, the Potency entry in test [1] and in test [2] was “inactive” throughout.
As to `O=S(=O)(c1cccc(C(F)(F)F)c1)N1CCN(S(=O)(=O)c2ccc3c(c2)OCCO3)CC1`, the Potency result in test [1] and in test [2] was “inactive” in each case.
Turning to `O=C(Nc1ccc(-c2nc3ccccc3[nH]2)cc1)c1ccc2cc[nH]c2c1`, the Potency result in test [1] and in test [2] was “inactive” in each case.
For the molecule `O=c1[nH]ccc2nc(-c3ccc(CN4CCC(c5nc(-c6ccccn6)n[nH]5)CC4)cc3)c(-c3ccccc3)cc12`, the Potency result in test [1] and in test [2] was “inactive” in each case.
Regarding `CCCn1c(C)nc2c(NCCCN3CCCCC3C)nc(C)nc21` (configuration not stated), the Potency entry in test [1] and in test [2] was “inactive” in each case.
In the case of `N#Cc1cccc(-c2ccc(CNc3nc(-c4ccccc4C(F)(F)F)nc4ccccc34)cc2)c1`, the Potency entry in test [1] and in test [2] was “inactive” each time.
In the case of `COc1ccc(NC(=O)c2cccnc2C)cc1S(=O)(=O)Nc1ccc(Br)cc1`, the Potency entry in test [1] and in test [2] was “inactive” throughout.
Take `N#Cc1ccc(NS(=O)(=O)c2ccc(NC(=O)Cc3ccc(Cl)c(Cl)c3)cc2)cc1`: the Potency entry in test [1] and in test [2] was “inactive” throughout.
As for `O=C(CNC(=O)c1ccccc1Cl)OC(C(=O)Nc1cc(C(F)(F)F)ccc1Cl)c1ccccc1` (configuration not stated), the Potency entry in test [1] and in test [2] was “inactive” each time.
For `CCOc1ccc(C(=O)Nc2ccc(-c3nc4ccccc4s3)cc2)cc1[N+](=O)[O-]`, the Potency entry in test [1] and in test [2] was “inactive” throughout.
For the molecule `CCC(C)N(C)C(=O)Cn1nc(-c2ccc(C)cc2)ccc1=O` (configuration not stated), the Potency entry in test [1] and in test [2] was “inactive” each time.
Take `COc1ccc(CN(Cc2ccccc2)C(=O)c2ccccc2O)cc1COc1ccc(NC(C)=O)cc1`: the Potency entry in test [1] and in test [2] was “inactive” throughout.
As to `O=C(Nc1ccc(F)c(F)c1)Nc1nnc(-c2ccncc2)s1`, the Potency entry in test [1] and in test [2] was “inactive” in each case.
On to `O=C1CCc2cc(S(=O)(=O)Nc3ccc(Cl)c(Cl)c3)ccc2N1`, for which the Potency result in test [1] and in test [2] was “inactive” in each case.
